Assay outcomes deposited in PubChem BioAssay by several laboratories.
The list is not random: actives were taken first. Their share in the collection is about 0.72%.
Neddylation inh = inhibitors of human cullin neddylation; TR-FRET cullin neddylation, biochemical; 360,000 tested, 0.58% active; AID 651699; calls only at 25 µM; P61081+Q13564; in the data active = inhibition above about 36%
Target sequence (P61081 whole entry, looked up): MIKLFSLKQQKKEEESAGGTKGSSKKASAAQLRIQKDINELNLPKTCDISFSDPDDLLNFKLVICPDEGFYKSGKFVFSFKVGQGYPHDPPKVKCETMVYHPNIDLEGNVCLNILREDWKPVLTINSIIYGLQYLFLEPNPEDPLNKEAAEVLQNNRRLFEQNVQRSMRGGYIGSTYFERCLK
Target sequence (Q13564 whole entry, looked up): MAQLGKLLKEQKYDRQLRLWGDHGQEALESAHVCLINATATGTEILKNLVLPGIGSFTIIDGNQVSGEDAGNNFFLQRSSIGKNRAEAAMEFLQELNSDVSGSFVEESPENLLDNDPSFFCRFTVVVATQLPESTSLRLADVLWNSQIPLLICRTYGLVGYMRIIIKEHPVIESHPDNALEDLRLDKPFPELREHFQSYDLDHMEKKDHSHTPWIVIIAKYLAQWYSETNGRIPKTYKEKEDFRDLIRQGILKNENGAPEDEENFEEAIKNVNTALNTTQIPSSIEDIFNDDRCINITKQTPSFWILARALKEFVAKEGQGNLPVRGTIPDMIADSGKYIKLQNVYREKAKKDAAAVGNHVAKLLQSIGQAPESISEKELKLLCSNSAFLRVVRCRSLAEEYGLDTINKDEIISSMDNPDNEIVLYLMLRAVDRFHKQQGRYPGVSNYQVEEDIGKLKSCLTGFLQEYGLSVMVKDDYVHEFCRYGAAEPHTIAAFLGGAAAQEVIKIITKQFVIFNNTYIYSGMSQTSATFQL
PKA-R1A activ = activates the PKA-R1A holoenzyme complex; 340,000 tested, 0.083% active; activation, % at 11.4 µM; PKA-R1A dissociation, Cy5-IP20 fluorescence polarization; scaled: DMSO 0%, 113 µM cGMP 100%; P00514+P68181;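 active = percent activation above the mean of all tested compounds plus 3 SD, cut at about 19% in these data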;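 also: higher means more PKAc released from R1A so a rise in polarization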
PKA-R2B activ = activators of human PKA-R2B complex. P22694+P31323. PKA-R2B holoenzyme dissociation, Cy5-IP20 fluorescence polarization; R2B truncated from residue 108, S112A mutant; 0% DMSO only, 100% 113 µM cGMP. activation, % at 11.4 µM. 340,000 tested, 0.079% active. AID 504700;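 active = activation above a cutoff set at the mean over all compounds plus 3 SD, cut at about 18% in these data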;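 also: higher means more holoenzyme dissociation and a rise in polarization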
PolyA inh = blocks polyadenylation in yeast reporter cells; S. cerevisiae SKY197-pL101 polyadenylation reporter, beta-gal luminescence; efflux-impaired pdr1/pdr3 knockout yeast; score 100 = 6 SD above DMSO; activity score, % at 12 µM; 300,000 tested, 0.02% active; AID 1875;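 active = lowest replicate activity score at least 50, where 100 means six control SD above control mean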;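 also: yeast exposed to compound for 9 h at 30 °C; higher score means more reporter readthrough which indicates perturbed polyadenylation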
Neddyl inh conf = cullin neddylation inhibition, confirmation; calls only at 25 µM; TR-FRET cullin neddylation biochemical assay; AID 652217; shares compounds with Neddylation inh; 1,800 tested, 13% active; in the data active = inhibition above about 40%;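 also: neddylation substrate is the cullin 1 ring ligase complex with SKP2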
Calls only; - = inactive; . = not tested or not shown; + = active, no number.

SMILES	Neddylation inh	PKA-R1A activ	PKA-R2B activ	PolyA inh	Neddyl inh conf
COc1cc2c(cc1NC(=O)/C=C/c1cc(OC)c(OC)c(OC)c1)oc1ccccc12	+	-	-	-	-
COc1cccc(C(=O)Nc2ccccc2OC(F)(F)F)c1	-	-	-	-	.
Cc1ccn2c(=O)c(C(=O)NCCCN3CCCC3=O)c(O)nc2c1	+	-	-	-	+
CCOC(=O)C1=C(C)NC(C)=C(C(=O)OCC)C1C(=O)OCC(=O)N(C)Cc1ccccc1	+	-	-	.	-
Cc1ccc2nc(SCCC#N)nc(C)c2c1	-	-	-	-	.
N#C/C(=C\c1ccncc1)c1nc2c(s1)CCCC2	+	-	-	-	.
CCN1C(=O)c2cccc3c(S(=O)(=O)NCc4ccco4)ccc1c23	+	-	-	-	-
Cc1ccc2nc(N(CCN(C)C)C(=O)/C=C/c3cccs3)sc2c1	-	-	-	-	.
CCNC(=O)COC(=O)c1ccc(-c2nc3ccccc3s2)s1	+	-	-	-	-
Cc1ccc(C2C=NN(c3ccccc3)C2=O)cc1 (stereo not given)	-	-	-	-	.
CCOc1ccc(OCCC(=O)OCC(=O)Nc2cc(OCC)c(N3CCOCC3)cc2OCC)cc1	-	-	-	-	.
COc1ccc(C(=O)Cn2c(=O)c(CCC(=O)O)nn3c4ccccc4nc23)cc1OC	+	-	-	-	+
Cc1ccccc1-c1cc2nc(C)c(Cl)c(=O)n2[nH]1	+	-	-	-	-
CN1CCN(C(=O)c2cc3nc(-c4ccccc4)cc(C(F)(F)F)n3n2)CC1	-	-	-	-	.
Cc1cccc(OCc2nnc(SCC(=O)Nc3ccc(N4CCOCC4)cc3)o2)c1	-	-	-	-	.
CN(C)c1oc(-c2ccccc2Cl)nc1C#N	+	-	-	-	-
Nc1ccc(C(=O)N/N=C2\CCCc3c2[nH]c2ccccc32)cc1	+	-	-	-	-
CN(C)c1cccc(C(=O)OCC(=O)Nc2ccccc2-c2ccccc2)c1	+	-	-	-	-
CCN(CC(=O)NCc1cccs1)C(=O)/C=C/c1cccc(OC)c1OC	+	-	-	-	.
COc1ccc(OC)c(/C=N/Nc2cc(C)nc(N3CCOCC3)n2)c1	+	.	.	-	-
CN(Cc1ccccc1)C(=O)COC(=O)c1ccc(Cl)cc1N	-	-	-	-	.
N#CC(=Cc1ccncc1)c1ccccc1	-	-	-	.	.
COc1cccc2[nH]c3c(N4CCCCC4)ncnc3c12	+	-	-	-	.
Cc1nc(NC(=O)c2cccs2)ccc1Br	-	-	-	-	.
O=C1CSC(c2cn(-c3ccccc3)nc2-c2cc3ccccc3oc2=O)N1Cc1cccnc1 (stereo not given)	+	-	-	-	-
SMILES	Neddylation inh	PKA-R1A activ	PKA-R2B activ	PolyA inh	Neddyl inh conf
Cc1cc2[nH]c(=S)[nH]c2cc1C	-	-	-	-	.
Cc1ccc(-c2nc(SCC(=O)Nc3cc(C)on3)c3c(=O)n(C)c(=O)n(C)c3n2)cc1	-	-	-	-	.
Cc1ccc2cc3cc(C(=O)NCCCN4CCc5ccccc5C4)oc3nc2c1	+	-	-	-	+
CC(C)c1ccc(-c2cc(C(=O)N3CCOCC3)c3cc(Br)ccc3n2)cc1	-	-	-	-	.
CCCCCNC(=O)C(c1ccncc1)n1c(=O)c(-c2ccccc2)nc2ccccc21 (stereo not given)	+	.	.	.	-
CCN1C(=O)c2cccc3c(S(=O)(=O)NCc4cccnc4)ccc1c23	.	-	-	-	.
COC(=O)c1ccc(COc2ccc3ccc(=O)oc3c2)o1	+	-	-	-	-
CCOC(=O)c1cc(NCc2cccs2)ccc1N1CCOCC1	+	-	-	-	-
O=C1O[C@@H](c2ccc(O)cc2)Cc2cccc(O)c21	+	-	-	.	.
Cc1ccc2[nH]c3c(=O)n(CC(=O)N4CC(C)CC(C)C4)ncc3c2c1 (stereo not given)	-	-	-	-	.
COC(=O)c1nc2cc3c(cc2c(C)c1C(=O)OC)OCO3	+	-	-	-	+
Cc1ccc2c(c1)COc1c3ccc(C(=O)NC(C)C)cc3nn1-2	+	-	-	-	+
CCn1cc(C(=O)O)c(=O)c2cc(F)c(N3CCN(C(=S)NC(=O)c4ccc(OC)cc4)CC3)cc21	+	-	-	-	-
CCOc1ccc(CN(C)C(=O)CNC(=O)C2CCCCC2)cc1	-	-	-	-	.
CC1CC(=O)C2=C(C1)Nc1ccccc1N=C2 (stereo not given)	-	-	-	-	.
N#Cc1cc(N2CCOCC2)nc2ccccc12	+	-	-	-	-
COCC(=O)Nc1ccc2c(c1)[C@@H]1C[C@H](CC(=O)NCc3cccc(F)c3)O[C@@H](CO)[C@@H]1O2	-	-	-	.	.
CCOc1ccc(S(=O)(=O)Nc2ccccc2C(=O)NCc2ccco2)cc1	+	-	-	-	-
c1nc2sc3c(c2c2nnnn12)CCC3	+	-	-	-	-
NC(=O)C1CCN(C(=O)c2ccc(Cl)c(S(=O)(=O)N3CCCCCC3)c2)CC1	-	-	-	.	.
CSc1ccc(Cn2c(C)c(C(=O)NCCC#N)sc2=O)cc1	-	.	.	.	.
CC(C)c1ccc2[nH]c3c(c2c1)CCC/C3=N\NC(=O)c1ccncc1	-	-	-	-	.
COc1cc(/C=C/C(=O)NCc2cccnc2)cc(OC)c1OC	+	-	-	-	-
CCN(CC)C1=N/C(=C\c2ccc(OC)cc2)C(=O)N1c1ccccc1	+	-	-	-	-
COc1ccc2cc(C(=O)C3CCCN(C(=O)/C=C/c4ccccn4)C3)ccc2c1 (stereo not given)	+	-	-	-	-
SMILES	Neddylation inh	PKA-R1A activ	PKA-R2B activ	PolyA inh	Neddyl inh conf
NC(=O)C1CCN(C(=O)c2ccc3nc(-c4ccccc4)c(-c4ccccc4)nc3c2)CC1	+	-	-	-	.
CC(C)CN1C(=O)c2ccc(NC(=O)C3CC3)cc2C1=O	+	-	-	-	-
Cc1ccccc1-c1nnc(-c2ccc(Cl)cc2)o1	-	-	-	-	.
O=C(NCCC(=O)N1CCCCCCC1)c1ccc(Cl)cc1	-	-	-	-	.
Cc1nn(CCCC(=O)NCCc2ccc(Cl)cc2)c(=O)c2nn(-c3ccccc3)c(C)c12	-	-	-	-	.
O=S(=O)(c1ccc(Cl)cc1)N1CCN(c2ccc(N3CCOCC3)nn2)CC1	+	-	-	-	-
Oc1cc2c(c(Cl)c1O)CCNCC2c1ccccc1 (stereo not given)	-	-	-	-	.
Cc1cc(N/N=C/c2ccccc2O)nc(N2CCOCC2)n1	-	-	-	-	.
